Data taken from PubChem BioAssay (NCATS).
A number with no mark means an inactive call. Calls of active or inactive are those of the source. The call rests on the fitted dose curve; in most records, active means well fitted activation curve with a large enough effect; inconclusive means small, poorly fitted or top-dose-only effect, or effect the other way; inactive means flat fitted curve, though single readings scatter.

Experiment: Cellular Toxicity (caspase-3) Renal Proximal Tubule (AID 667);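 further: cells exposed to compound for 16 hours at 37 °C before detection; 0% = DMSO basal and 100% = 10 µM staurosporine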
Details: renal proximal tubule cells; series mostly up to 91.7 µM; caspase-3 activation: at the top concentration
From the text: NIH Chemical Genomics Center [NCGC]
NIH Molecular Libraries Screening Centers Network [MLSCN]
National Institutes of Environmental Health Sciences [NIEHS]
National Toxicology Program [NTP]
We have developed a 1536-well cell-based assay for quantitative high throughput screening (qHTS) against a number of cell lines to determine in vitro caspase 3/7 activity of small molecules. This particular assay uses the primary kidney proximal tubule cells freshly isolated from rat.
NCGC Assay Protocol Summary:
The Caspase-Glo 3/7 assay (Promega) is a homogeneous method to measure caspase-3 and caspase-7 activities in cultured cells. The quantitation of caspase 3/7 activity is based on the cleavage of a peptide-aminoluciferin substrate. After caspase cleaves the substrate the free aminoluciferin is liberated and serves as the substrate of luciferase, which generates the light. The luminescent signal is proportional to the amount of caspase 3/7 activity present.
Using the Caspase-Glo 3/7 assay, the amount of caspase 3/7 activity was measured in the rat kidney proximal tubule cells with complete culture medium following compound treatment for 16 hours. The assay was performed in opaque white 1536-well plates. In the screen, staurosporine and doxorubicin were used as positive controls. Library compounds were measured for their ability to cause the activation of caspase 3/7 in the cell line, as reflected by an increase in luminescence signal, in a concentration-dependent manner. Data were normalized to the controls for basal activity (DMSO only) and 100% stimulation (10 uM staurosporine). AC50 values were determined from concentration-response data modeled with the standard Hill equation.
qHTS protocol for caspase 3/7 assay in rat kidney proximal tubule cells
[Step] [Parameter] [Value] [Description]
1. Reagent; 5 uL; 1000 rat kidney proximal tubule cells/well
2. Time; 5 hr; 37 °C incubation
4. Controls; 23 nL; doxorubicin 7 pM to 100 uM & staurosporine 1.4 pM to 20 uM
5. Time; 16 hr; 37 °C incubation
6. Reagent; 5 uL; Caspase-Glo 3/7 reagent
7. Time; 1 hr; Room Temperature
8. Detection; Luminescence; Viewlux plate reader
Keywords: caspase 3/7, apoptosis, rat kidney proximal tubule cells, luminescence, NTPHTS, NTPHTS_NCGC, NIEHS, EPA, DSSTox, MLSMR, MLSCN, NIH Roadmap, qHTS, NCGC

Structure (SMILES) | caspase-3 activation | outcome
O=[N+]([O-])c1c(Cl)c(Cl)cc(Cl)c1Cl | 3.1% | 
Cc1cc(O)ccc1Cl | -9.54% | 
O=[N+]([O-])c1c2ccccc2cc2ccccc12 | 1.91% | 
OCCCBr | -5.16% | 
CCOCCOC(C)=O | 2.81% [at 91.7 µM, primary cells freshly taken from rat, solvent-only wells 0%, staurosporine 100%] | 
Nc1ccc(Cl)cc1N | -13.9% | 
CC(C)(O)C(=O)Nc1ccc([N+](=O)[O-])c(C(F)(F)F)c1 | -13.6% | 
Nc1ccc([N+](=O)[O-])cc1 | 11.8% | 
CCCCOC(=O)c1ccccc1C(=O)OCc1ccccc1 | -8.39% | 
Nc1ccc(Sc2ccc(N)cc2)cc1 | -3.04% | 
O=[N+]([O-])c1cc([N+](=O)[O-])c2ccccc2c1 | -8.81% | 
CCOP(=O)(NC(C)C)Oc1ccc(SC)c(C)c1 (stereo unspecified) | 13.5% | 
CCCCCCCCc1ccc(O)cc1 | 7.2% | 
CCCCC(CC)COC(=O)c1ccccc1C(=O)OCC(CC)CCCC (stereo unspecified) | 11.2% | 
CN(C)NC(=O)CCC(=O)O | 7.93% | 
C=CC(=O)NCNC(=O)C=C | -12.4% | 
CC(=O)[O][Hg][c]1ccccc1 | -18.4% | 
O=C(O)C(Cl)Cl | 0.541% | 
CN(C)[C@@H]1C(=O)C(C(N)=O)=C(O)[C@@]2(O)C(=O)C3=C(O)c4c(O)cccc4[C@@](C)(O)[C@H]3[C@H](O)[C@@H]12 | -4.63% | 
c1cc2ccc3cccc4ccc(c1)c2c34 | 7.63% [at 91.7 µM, primary cells freshly taken from rat, solvent-only wells 0%, staurosporine 100%] | 
COc1ccc(C(c2ccc(OC)cc2)C(Cl)(Cl)Cl)cc1 |  | inactive
COC(C)(C)CCCC(C)C/C=C/C(C)=C/C(=O)OC(C)C (stereo unspecified) | 3.63% [at 91.7 µM, primary cells freshly taken from rat, solvent-only wells 0%, staurosporine 100%] | 
Nc1ccc(Cl)cc1 | -5.77% | 
C1CCC(NC2CCCCC2)CC1 |  | inactive
O=S(=O)(c1ccc(Cl)cc1)c1ccc(Cl)cc1 |  | inactive
O=C(O)COc1ccccc1 | 8.25% | 
